Results taken from PubChem BioAssay (NCI).
About 83,000 compounds went through this panel and 20% of them were active in at least one assay; those are over-represented in the sample as a whole.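 Growth was measured after 48 h exposure to one concentration of compound in 96-well plates. Values under 10 count as active.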 A number with no mark means an inactive call. Active and inactive are the calls of the source.

Columns and labels:
Test in all cases: NCI-60 one-dose screen, 48 h (100 = growth as untreated, 0 = no growth, -100 = all killed)
Conditions in all cases: 10 µM unless noted
HCT-15 colon = system: HCT-15 colon
HT29 colon = system: HT29 colon
SNB-75 CNS = system: SNB-75 CNS
SNB-19 CNS = system: SNB-19 CNS
U251 CNS = system: U251 CNS
PC-3 prostate = system: PC-3 prostate
SK-MEL-5 melanoma = system: SK-MEL-5 melanoma
UACC-62 melanoma = system: UACC-62 melanoma
LOX IMVI melanoma = system: LOX IMVI melanoma
SK-MEL-28 melanoma = system: SK-MEL-28 melanoma
SK-MEL-2 melanoma = system: SK-MEL-2 melanoma
EKVX NSCLC = system: EKVX NSCLC
SN12C renal = system: SN12C renal
UO-31 renal = system: UO-31 renal
TK-10 renal = system: TK-10 renal
ACHN renal = system: ACHN renal
CAKI-1 renal = system: CAKI-1 renal
A498 renal = system: A498 renal
CCRF-CEM leukemia = system: CCRF-CEM leukemia
MOLT-4 leukemia = system: MOLT-4 leukemia

SMILES	growth (HCT-15 colon)	growth (HT29 colon)	growth (SNB-75 CNS)	growth (SNB-19 CNS)	growth (U251 CNS)	growth (PC-3 prostate)	growth (SK-MEL-5 melanoma)	growth (UACC-62 melanoma)	growth (LOX IMVI melanoma)	growth (SK-MEL-28 melanoma)	growth (SK-MEL-2 melanoma)	growth (EKVX NSCLC)	growth (SN12C renal)	growth (UO-31 renal)	growth (TK-10 renal)	growth (ACHN renal)	growth (CAKI-1 renal)	growth (A498 renal)	growth (CCRF-CEM leukemia)	growth (MOLT-4 leukemia)
CCOC(=O)c1nnn(Cc2cc(=O)oc3ccc(O)cc23)c1C	103%	103%	93.4%	96%	105%	95.2%	104%	95.9%	99.9%	107%	111%	105%	96.2%	91.8%	101%	105%	96.7%	101%	82.9%	100%
Cc1cc(=O)oc2cc(Oc3nc(Br)cn4c(Br)cnc34)ccc12	95.6%	99.9%	-2.07% (active)	74.6%	47.6%	82.1%	40.3%	85.2%	74.3%	104%	78%	75.6%	75.8%	58.8%	114%	65.8%	95.7%	97.4%	106%	87.5%
COc1cc(C[C@H]2COc3cc(O)cc(O)c3C2=O)ccc1O	19.9%	83.8%	14.1%	31.5%	22.3%	29.7%	22.4%	30.9%	38.6%	58.4%	13.2%	74.3%	40.9%	48.8%	58.7%	41.7%	35.8%	90.4%	11.4%	29.3%
CC1(C)CC(=O)C2=C(C1)C(c1ccc(Cl)cc1)n1ncc(C#N)c1N2 (stereo not given)	105%	106%	75.6%	96.5%	97.8%	90.4%	95.4%	89.8%	107%	112%	103%	92.8%	90.9%	85.5%	107%	93.2%	90.3%	103%	98.4%	98.1%
C[C@H](c1nc2ccc(C#N)cc2[nH]1)[C@H]1CC[C@H]2[C@@H]3CCC4=CC(=O)CC[C@]4(C)[C@H]3CC[C@]12C	44.7%	32.9%	75.7%	71.6%	65.3%	28.5%	50.4%	56.6%	71.7%	89.4%	84.9%	58.4%	69.5%	51.8%	95.2%	80.4%	50.8%	14.5%	46.5%	49.2%
COC(=O)/C=C1/SC(=NCc2ccccc2)N(CCc2c[nH]c3ccccc23)C1=O	58.5%	68.1%	104%	87.2%	78.5%	72.9%	87.6%	71.7%	70.6%	86.5%	85.8%	88.1%	85.4%	73%	129%	99.5%	102%	88.1%	30.3%	3.29% (active)
O=C(NN1C(=O)CSC1c1cccc([N+](=O)[O-])c1)c1ccc(NC(=O)c2ccccn2)cc1 (stereo not given)	92.3%	105%	98.9%	97.8%	106%	107%	102%	96%	94.9%	99.3%	102%	97.7%	96.9%	94.5%	97%	103%	98.7%	97.5%	110%	69.7%
N#Cc1c(-c2ccccc2)nc2c(c(-c3ccccc3)nn2-c2ccccc2)c1-c1ccc(N2CCCCC2)cc1	107%	110%	84.2%	99.3%	96.8%	90.5%	99.2%	92.8%	96%	106%	110%	99.5%	99.4%	84.9%	103%	101%	86.1%	97.7%	96.5%	95.5%
Nc1c(Br)cc2c(c1Br)Cc1cc([N+](=O)[O-])ccc1-2	104%	110%	75.3%	94.5%	95.5%	87.9%	91.4%	89.1%	102%	113%	109%	55.3%	101%	79.1%	90.6%	93.2%	98%	114%	95.7%	83.4%
CCC(C)(C)c1ccc(Nc2ccc(Nc3ccc(C(C)(C)CC)cc3)cc2)cc1	91.2%	67%	93%	95.9%	90.7%	65.8%	99.2%	83.2%	89.9%	105%	95.9%	98.6%	96.7%	62.5%	103%	97%	71%	121%	87.9%	76%
Cc1cc(O)cc(-c2nn(C)cc2-c2cc(N3CCOCC3)nc(-c3cccnc3)n2)c1	22.7%	17.4%	1.48% (active)	33.8%	21.5%	22.7%	1.65% (active)	18.1%	25.6%	46.8%	51.5%	52.3%	32.3%	30.5%	51.6%	37.9%	43.9%	-36.3% (active)	24.3%	26.8%
Oc1c(CN2CCC(N3CCOCC3)CC2)cc(Cc2cc(CN3CCC(N4CCOCC4)CC3)c(O)c3ncccc23)c2cccnc12	24%	30.2%	56.9%	29.3%	27.5%	13.1%	8.31% (active)	-6.33% (active)	1.05% (active)	45%	53.7%	24.9%	29.1%	17.9%	42.3%	23.5%	13.2%	69.1%	12.6%	6.57% (active)
C=C1CC[C@@H]2C(C)(C)[C@H](O)CC[C@@]2(C)[C@@H]1COc1ccc2ccc(=O)oc2c1	56.2%	84.1%	98.5%	86.2%	83.1%	25.2%	19.1%	24.5%	36.5%	73.6%	63.8%	57.8%	67.3%	-3.4% (active)	96.3%	49%	39.6%	64.5%	26.2%	31.6%
CC(C)(C)CC(C)(C)Nc1c(-c2c(O)c3ccccc3oc2=O)nc2sc3ccccc3n12	20%	34.8%	49.7%	26.1%	25.5%	34.9%	42%	30.4%	36.4%	58.2%	66.2%	26.6%	51%	16%	32.3%	33.7%	23.5%	69.6%	23.4%	28.5%
COc1ccc2[nH]cc(-c3nonc3-c3c[nH]c4ccc(Br)cc34)c2c1	19.9%	5.38% (active)	58.6%	62.9%	42.2%	39.8%	78.1%	56%	-33.4% (active)	84.1%	73.1%	29.9%	67.7%	36.5%	49.9%	38.7%	24.8%	51.4%	38.6%	28.3%
N#Cc1ccc(/C=C/c2cn(-c3ccccc3)nc2-c2cccc([N+](=O)[O-])c2)cc1	65.4%	53.2%	27.3%	21.6%	46.7%	44.3%	72.7%	77%	77.4%	66.3%	76.3%	66.8%	48.1%	79.3%	76.9%	32.7%	71.1%	97%	88.3%	97.6%
O=C(NNc1nc2cc(F)ccc2n2c(CN3CCOCC3)ccc12)c1ccccc1	16.9%	1.95% (active)	46.1%	18.8%	-34.5% (active)	22.9%	-9.55% (active)	-4.27% (active)	-39.6% (active)	15.7%	34.6%	14.2%	10.1%	12.1%	46%	8.05% (active)	7.45% (active)	-22.4% (active)	3.36% (active)	2.3% (active)
CCCCO[C@@H]1C=C2[C@H]3CC(C)(C)C(=O)C[C@]3(C(=O)O[C@@H]3O[C@H](CO[C@@H]4O[C@H](CO)[C@@H](OC5OC(C)C(O)C(O)C5O)[C@H](O)[C@H]4O)[C@@H](O)[C@H](O)[C@H]3O)CC[C@@]2(C)[C@]2(C)CC[C@H]3C(C)(C)C(=O)CC[C@]3(C)[C@@H]12 (stereo not given in full)	54.5%	43.2%	31.3%	88%	56.4%	85.2%	63.9%	81.4%	76.9%	41.5%	64.3%	87.1%	81.2%	19.4%	61.6%	22.9%	50.8%	93.9%	43.3%	51.5%
COc1ccc(C=Nc2c(C(=O)Nc3cccc(Cl)c3C)sc3nc(C)c(C(=O)/C=C/c4ccc(OC)cc4)cc23)cc1	19.6%	9.21% (active)	-11.3% (active)	11.7%	23.6%	32.8%	3.54% (active)	7.41% (active)	19%	38.3%	42.2%	43.2%	21%	35.9%	36.5%	36.1%	24%	-4.79% (active)	19.7%	52.2%
COCCOC(C)C(/C=N/NC(N)=S)=N/NC(N)=S (stereo not given)	51.8%	39.5%	120%	92.8%	48.5%	27.9%	60.8%	67.1%	51.1%	90.1%	82.5%	55.7%	76.5%	79.1%	92.5%	66.7%	82.6%	107%	42.6%	16.7%
Cc1cc(Cl)nc(N2CCN(CCNc3ccnc4cc(Cl)ccc34)CC2)n1	22.4%	10.5%	87.5%	79.9%	55.3%	43.1%	-45.2% (active)	29.7%	-14.6% (active)	47.7%	61.1%	44.8%	71.2%	32.4%	48.2%	58.2%	44.6%	42.4%	63.1%	32.6%
COC(=O)c1nc(-c2ccccc2)oc1S(=O)(=O)N1CCCC(C)C1 (stereo not given)	37.2%	56.3%	105%	91.5%	90.8%	71.6%	85.2%	84.7%	61.6%	84.9%	96.7%	100%	84.4%	65.7%	50.6%	66.7%	92.6%	92.9%	1.21% (active)	6.09% (active)
O=C(/C=C/c1cn(-c2ccccc2)nc1-c1ccccc1)CCC(=O)NO	110%	104%	95.6%	112%	106%	108%	105%	103%	99.4%	130%	99%	111%	102%	87.7%	104%	106%	94.5%	105%	93.2%	79.9%
C1CCC(N2CN3c4nonc4N4CN(C5CCCCC5)CN5c6nonc6N(C2)C3C45)CC1 (stereo not given)	84.5%	105%	88.7%	102%	93.3%	87.9%	93.5%	88.7%	98.9%	101%	102%	82.4%	92.4%	71.9%	102%	103%	84.9%	92.9%	51%	91.8%
Cc1ccc(C(=O)c2ccc(CC(=O)N/N=C/c3cccc(O)c3O)n2C)cc1	15.7%	86.7%	25.4%	46%	26%	59.2%	34.6%	39.1%	17.3%	80%	95.3%	58.8%	46.8%	14.2%	38.8%	13.5%	37.3%	93.3%	13.1%	11.2%
CCOc1ccc(NC(=O)Nc2ccc(OCC)cc2)cc1	106%	107%	106%	107%	99.8%	100%	104%	105%	98.3%	101%	121%	108%	104%	95.2%	107%	116%	103%	104%	107%	99.3%
COc1ccc2c(c1)oc1c(C)c3c(c(C)c12)C(=O)N(CCOS(C)(=O)=O)C3=O	102%	101%	103%	95.4%	108%	96.5%	101%	87.8%	90.3%	102%	101%	107%	94%	88.2%	124%	97.1%	95.4%	129%	100%	94.7%
CCCn1c(=S)sc2c(NNC(C)=O)nc(C)nc21	90.2%	103%	89.9%	92.4%	91.1%	90.3%	96.4%	93%	87%	141%	92.5%	88.5%	101%	90%	94.5%	88.1%	70.7%	78.1%	88%	114%
O=C(/C=C/c1ccccc1Cl)c1cccc(OCCCCOc2cccc(C(=O)/C=C/c3ccccc3Cl)c2)c1	103%	96.9%	86%	100%	90.3%	91.1%	99.5%	85.5%	102%	99.7%	110%	107%	95.8%	83.9%	118%	98.4%	93.4%	109%	91.8%	93.9%
C[C@@H]1NC(=O)[C@H](Cc2ccccc2)N(Cc2cccnc2)C1=O	103%	102%	85.1%	96.1%	91.1%	94.1%	101%	92.7%	98.5%	112%	96.7%	109%	93.6%	89%	95%	97.3%	90.2%	63.5%	109%	101%
